High-throughput results from PubChem.
Most compounds without a hit are left out; they make up all but 6.7% or so of the library.
Pf Dd2 growth = blocks growth of Plasmodium falciparum Dd2 parasites; P. falciparum Dd2 growth, SYBR Green, 72 h; stronger effect = lower value; actives 2.3% (n = 94,000); AID 1159554; activity change, % at 10 µM; in the data active means activity change below about -80%; inconclusive means no clear call, values can overlap the other calls
T cruzi growth-1 = T. cruzi proliferation inhibition; T. cruzi beta-gal in NIH3T3, GalScreen luminescence, 90 h; inhibition, % at 8.34 µM; actives 5.9% (n = 77,000); AID 624255;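 active means mean inhibition above about 93%, with at least 55% of replicates each passing it, limit read from the data, passing the limit was not always enough; inconclusive means only one of those two conditions holds; inactive means neither condition holds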
C diff HTS = blocks growth of Clostridium difficile. Clostridium difficile clinical isolate growth, OD600, 24 h; stronger effect = lower value. growth activity, negative = inhibition, % at 16 µg/mL (by protocol). actives 0.25% (n = 86,000). AID 1259249;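 active means mean growth activity at or below -80% and every replicate also at or below -80%; inconclusive means mean at or below -80% but some replicate above -80%; inactive means mean growth activity above -80%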;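 further: 0% = DMSO wells and -100% = levofloxacin 16 µg/mL wells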
T cruzi growth-2 = inhibitors of T. cruzi proliferation. AID 651739. inhibition, % at 8.35 µM. shares compounds with T cruzi growth-1. actives 72% (n = 5,600). T. cruzi beta-gal in NIH3T3, GalScreen luminescence, 90 h;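 active means mean replicate inhibition above about 95% and at least 55% of replicates individually reaching it, limit read from the data; inconclusive means only one of the two criteria is met; inactive means neither criterion is met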
T cruzi growth-3 = Trypanosoma cruzi proliferation inhibition | shares compounds with T cruzi growth-1 | actives 21% (n = 5,600) | T. cruzi beta-gal in NIH3T3, GalScreen luminescence, 90 h | inhibition, % at 2.09 µM;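 active means mean inhibition above about 95%, with at least 55% of replicates also reaching it, limit read from the data; inconclusive means meets just one of the two conditions; inactive means meets neither condition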;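 further: plate controls were neutral control median for no effect and positive control median for full effect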
3T3 cytotox = kills mouse NIH/3T3 fibroblasts; shares compounds with T cruzi growth-1; NIH/3T3 viability, CellTiter-Glo ATP luminescence, 90 h; cytotoxicity (signal decrease), % at 8.35 µM; actives 14% (n = 5,600);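 active means mean signal decrease across replicates above about 35% based on untreated-well scatter, with enough replicates individually passing, limit read from the data; inconclusive means no rule stated though some were filed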;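 further: 0% = median of neutral control wells and 100% = median of positive control wells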
3T3 cytotox 2 = NIH/3T3 (mouse) viability loss; shares compounds with T cruzi growth-1; NIH/3T3 viability, CellTiter-Glo ATP luminescence, 90 h; inhibition, % at 24.9 µM; actives 56% (n = 5,600); AID 651744;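 active means mean loss of cell viability signal at or above a set limit, and enough replicates individually reaching it; inconclusive means meets only the mean limit or only the replicate share; inactive means meets neither condition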;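 further: 0% = median of neutral control wells and 100% = median of positive control wells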
An asterisk follows results filed as active; ? = inconclusive; . = no result shown.

SMILES | Pf Dd2 growth | T cruzi growth-1 | C diff HTS | T cruzi growth-2 | T cruzi growth-3 | 3T3 cytotox | 3T3 cytotox 2
COc1ccc(NC(=O)N(C)C[C@H]2Oc3ccc(NC(=O)C4CCCCC4)cc3CC(=O)N([C@H](C)CO)C[C@H]2C)cc1 | 7 | 17 | 0 | . | . | . | .
COc1ccc(S(=O)(=O)N(C)C[C@@H]2Oc3cc(Br)ccc3S(=O)(=O)N([C@H](C)CO)C[C@@H]2C)cc1 | -37 | ? | 7 | 101* | 39 | 15 | 61*
CNC[C@H]1Oc2ccc(NS(=O)(=O)c3cn(C)cn3)cc2CC(=O)N([C@H](C)CO)C[C@@H]1C | 42 | -7 | -10 | . | . | . | .
CN1C(=O)c2cc(NC(=O)Cc3cccs3)ccc2OC[C@H]2O[C@H](CC(=O)N[C@H]3CCN(Cc4ccccc4)C3)CC[C@H]21 | . | 8 | 20 | . | . | . | .
COc1ccccc1C#Cc1ccc2c(c1)[C@H]1[C@H](CCN1C(=O)c1ccncc1)[C@@H](CO)N2 | -22 | . | 57 | . | . | . | .
CCC(=O)N1CCCCN2[C@@H](CO)[C@@H](c3ccc(C#Cc4cccnc4)cc3)[C@@H]2C1 | -24 | 111* | 0 | 102* | 76 | 8 | 8
COc1ccccc1-c1ccc2c(c1)O[C@@H](CN(C)S(=O)(=O)c1ccc(F)cc1)[C@H](C)CN([C@H](C)CO)S2(=O)=O | 36 | 18 | . | . | . | . | .
C[C@H](CO)N1C[C@H](C)[C@@H](CN(C)C(=O)c2ccc(F)cc2)Oc2cc(C3=CCCCC3)ccc2S1(=O)=O | -73 | ? | 3 | 110* | 52 | 31 | 48*
C[C@@H]1CN([C@H](C)CO)S(=O)(=O)c2ccc(-c3ccncc3)cc2O[C@H]1CN(C)C(=O)Nc1ccc(C(F)(F)F)cc1 | -42 | ? | 6 | 106* | 90 | 38* | 73*
CO[C@@H](CN(C)S(=O)(=O)c1ccc(Cl)cc1)[C@H](C)CN([C@H](C)CO)S(=O)(=O)c1cccc(Cl)c1 | -44 | 31 | . | . | . | . | .
Cc1ccccc1-c1cnc2c(c1)C(=O)N([C@H](C)CO)C[C@@H](C)[C@H](CN(C)Cc1cncnc1)O2 | -7 | . | . | . | . | . | .
COc1ccc2c3c([nH]c2c1)[C@H](CO)N(C(=O)C1CCC1)CC31CN(C(=O)c2ccccn2)C1 | -3 | . | -13 | . | . | . | .
COc1ccc2c3c(n(C)c2c1)[C@H](CO)N(C(=O)Nc1ccccc1F)CC31CCN(C(=O)c2ccccc2F)CC1 | -49 | . | 51 | . | . | . | .
Cc1ccc(S(=O)(=O)Nc2ccc3c(c2)C(=O)N([C@H](C)CO)C[C@H](C)[C@@H](CN(C)S(=O)(=O)c2ccc(C)cc2)OCCCC[C@H](C)O3)cc1 | -67 | 98* | . | 97* | 54 | 75* | 59*
O=C(Nc1ccccc1)N1CCCCN2[C@H](CO)[C@H](c3ccc(Br)cc3)[C@@H]2C1 | 28 | 56 | 15 | . | . | . | .
CNC[C@@H]1Oc2ccc(N(C)C)cc2CC(=O)N([C@@H](C)CO)C[C@@H]1C | -16 | -11 | 0 | . | . | . | .
COC(=O)C[C@@H]1CC[C@@H]2[C@@H](COc3ccc(NC(=O)c4ccccc4)cc3C(=O)N2C)O1 | -9 | -16 | 1 | . | . | . | .
CC(C)CC#Cc1ccc2c(c1)O[C@H](CN(C)C(=O)C1CCCCC1)[C@@H](C)CN([C@@H](C)CO)S2(=O)=O | -39 | 112* | 15 | 100* | 116* | 10 | 104*
C[C@@H]1CN([C@H](C)CO)C(=O)c2cc(NC(=O)Nc3ccc(F)cc3)ccc2O[C@H]1CN(C)Cc1ccc(-c2ccccc2)cc1 | 9 | 48 | 2 | . | . | . | .
Cc1ccc(S(=O)(=O)N(C)C[C@@H]2OCCCC[C@@H](C)Oc3ccc(NC(=O)CCCCCC(=O)Nc4ccccc4N)cc3C(=O)N([C@H](C)CO)C[C@@H]2C)cc1 | . | . | -2 | . | . | . | .
C[C@@H]1CN([C@@H](C)CO)C(=O)c2cc(NC(=O)CCC(F)(F)F)ccc2O[C@@H](C)CCCCO[C@H]1CN(C)C(=O)Nc1ccc(C(F)(F)F)cc1 | -31 | 105 | 8 | . | . | . | .
CNC[C@H]1Oc2cc(C#CCC3CCCC3)ccc2S(=O)(=O)N([C@H](C)CO)C[C@H]1C | -69 | ? | 27 | 98* | 79 | ? | 106*
C/C=C/c1ccc2c(c1)O[C@H](CN(C)Cc1ccc(F)cc1)[C@H](C)CN([C@H](C)CO)S2(=O)=O | -27 | ? | -3 | 107* | 63 | 15 | 104*
CN1[C@H](C(=O)NCc2ccccn2)[C@@H](CO)[C@@H]2Cn3c(ccc(-c4cccc(F)c4)c3=O)[C@@H]21 | . | 111* | -9 | 52 | 5 | 17 | 13
CCCC#Cc1ccc([C@@H]2[C@@H](CO)N3CCCCN(Cc4ccncc4)C[C@@H]23)cc1 | -10 | 95 | -15 | . | . | . | .
SMILES | Pf Dd2 growth | T cruzi growth-1 | C diff HTS | T cruzi growth-2 | T cruzi growth-3 | 3T3 cytotox | 3T3 cytotox 2
CC(C)C#Cc1ccc2c(c1)O[C@H](CN(C)C(=O)c1ccccc1)[C@@H](C)CN([C@@H](C)CO)S2(=O)=O | -61 | 85 | 29 | . | . | . | .
COc1ccccc1-c1ccc([C@@H]2[C@@H](CO)N3CCCCN(C(=O)NC4CCCC4)C[C@@H]23)cc1 | 13 | 77 | 16 | . | . | . | .
Cc1ccc(S(=O)(=O)N(C)C[C@@H]2Oc3ccc(NC(=O)Cc4cn(C)c5ccccc45)cc3CC(=O)N([C@H](C)CO)C[C@@H]2C)cc1 | ? | 44 | 1 | . | . | . | .
C[C@@H]1CCCCO[C@@H](CN(C)S(=O)(=O)c2cccs2)[C@@H](C)CN([C@H](C)CO)C(=O)c2cc(NS(=O)(=O)c3ccc(F)cc3)ccc2O1 | . | 10 | -5 | . | . | . | .
C[C@@H]1CN([C@H](C)CO)S(=O)(=O)c2ccc(C#CCN(C)C)cc2O[C@H]1CN(C)Cc1ccc(F)cc1 | -70 | 115* | -10 | ? | 91 | 57* | 107*
C[C@H](CO)N1C[C@H](C)[C@H](CN(C)CC2CC2)Oc2ccc(NS(C)(=O)=O)cc2C1=O | 2 | -7 | 1 | . | . | . | .
CCC(=O)N1C[C@@H]2[C@H](c3ccccc31)[C@@H](CO)N2C(=O)CC | -76 | 102* | 6 | 7 | 3 | -11 | -13
